Screening data deposited in PubChem BioAssay by National Center for Advancing Translational Sciences (NCATS).
G9a block: blocks human histone lysine methyltransferase G9a; Q96KQ7; G9a H3K9 monomethylation, AlphaScreen, 2 h; Potency, µM (doses to about 102 µM), for inactives: at the highest dose activity, negative = inhibition, actives largely listed as inhibitors; actives 8.8% (n = 350,000); AID 504332; also: % is scaled to controls: 0 for no effect and ±100 for the full control effect; nearly all actives have a fitted effect of over 75% in size
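Quantitative HTS format: methyltransferase activity on a biotin-tagged H3K9 peptide is measured by AlphaScreen, using a rabbit anti-monomethyl-H3K9 antibody with streptavidin donor and anti-IgG acceptor beads. Final levels are 20 nM enzyme, 500 nM peptide, 20 uM SAM; 2 h RT.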
HP1b binding inh: HP1-beta chromodomain-methylated histone interaction inhibition; P83916; AlphaScreen HP1-beta / biotin-H3K9me3 peptide binding; Potency, µM (doses to about 114 µM), without a hit: at the top dose activity change, negative = inhibition, usual class: inhibitors; actives 0.56% (n = 390,000); also: nearly all actives have a fitted effect of over 70% in size
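Compound inhibition of the preformed complex between 50 nM HP1-beta and 50 nM biotinylated H3K9me3 peptide was read by AlphaScreen. Buffer was PBS pH 7.4 with 0.01% Tween-20. Incubations ran 30 min at room temperature, with 10 ug/mL donor/acceptor beads.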
BAZ2B block: inhibitors of human BAZ2B bromodomain. Potency, µM (highest dose often 114 µM), without a hit: at the top dose activity change, negative = inhibition, most hits filed as inhibitors. actives 4.4% (n = 360,000). AlphaScreen BAZ2B-H3K14Ac peptide displacement; also: % is scaled to controls: 0 for no effect and ±100 for the full control effect; nearly all actives have a fitted effect of over 60% in size
Target sequence (Q9UIF8 whole entry, looked up): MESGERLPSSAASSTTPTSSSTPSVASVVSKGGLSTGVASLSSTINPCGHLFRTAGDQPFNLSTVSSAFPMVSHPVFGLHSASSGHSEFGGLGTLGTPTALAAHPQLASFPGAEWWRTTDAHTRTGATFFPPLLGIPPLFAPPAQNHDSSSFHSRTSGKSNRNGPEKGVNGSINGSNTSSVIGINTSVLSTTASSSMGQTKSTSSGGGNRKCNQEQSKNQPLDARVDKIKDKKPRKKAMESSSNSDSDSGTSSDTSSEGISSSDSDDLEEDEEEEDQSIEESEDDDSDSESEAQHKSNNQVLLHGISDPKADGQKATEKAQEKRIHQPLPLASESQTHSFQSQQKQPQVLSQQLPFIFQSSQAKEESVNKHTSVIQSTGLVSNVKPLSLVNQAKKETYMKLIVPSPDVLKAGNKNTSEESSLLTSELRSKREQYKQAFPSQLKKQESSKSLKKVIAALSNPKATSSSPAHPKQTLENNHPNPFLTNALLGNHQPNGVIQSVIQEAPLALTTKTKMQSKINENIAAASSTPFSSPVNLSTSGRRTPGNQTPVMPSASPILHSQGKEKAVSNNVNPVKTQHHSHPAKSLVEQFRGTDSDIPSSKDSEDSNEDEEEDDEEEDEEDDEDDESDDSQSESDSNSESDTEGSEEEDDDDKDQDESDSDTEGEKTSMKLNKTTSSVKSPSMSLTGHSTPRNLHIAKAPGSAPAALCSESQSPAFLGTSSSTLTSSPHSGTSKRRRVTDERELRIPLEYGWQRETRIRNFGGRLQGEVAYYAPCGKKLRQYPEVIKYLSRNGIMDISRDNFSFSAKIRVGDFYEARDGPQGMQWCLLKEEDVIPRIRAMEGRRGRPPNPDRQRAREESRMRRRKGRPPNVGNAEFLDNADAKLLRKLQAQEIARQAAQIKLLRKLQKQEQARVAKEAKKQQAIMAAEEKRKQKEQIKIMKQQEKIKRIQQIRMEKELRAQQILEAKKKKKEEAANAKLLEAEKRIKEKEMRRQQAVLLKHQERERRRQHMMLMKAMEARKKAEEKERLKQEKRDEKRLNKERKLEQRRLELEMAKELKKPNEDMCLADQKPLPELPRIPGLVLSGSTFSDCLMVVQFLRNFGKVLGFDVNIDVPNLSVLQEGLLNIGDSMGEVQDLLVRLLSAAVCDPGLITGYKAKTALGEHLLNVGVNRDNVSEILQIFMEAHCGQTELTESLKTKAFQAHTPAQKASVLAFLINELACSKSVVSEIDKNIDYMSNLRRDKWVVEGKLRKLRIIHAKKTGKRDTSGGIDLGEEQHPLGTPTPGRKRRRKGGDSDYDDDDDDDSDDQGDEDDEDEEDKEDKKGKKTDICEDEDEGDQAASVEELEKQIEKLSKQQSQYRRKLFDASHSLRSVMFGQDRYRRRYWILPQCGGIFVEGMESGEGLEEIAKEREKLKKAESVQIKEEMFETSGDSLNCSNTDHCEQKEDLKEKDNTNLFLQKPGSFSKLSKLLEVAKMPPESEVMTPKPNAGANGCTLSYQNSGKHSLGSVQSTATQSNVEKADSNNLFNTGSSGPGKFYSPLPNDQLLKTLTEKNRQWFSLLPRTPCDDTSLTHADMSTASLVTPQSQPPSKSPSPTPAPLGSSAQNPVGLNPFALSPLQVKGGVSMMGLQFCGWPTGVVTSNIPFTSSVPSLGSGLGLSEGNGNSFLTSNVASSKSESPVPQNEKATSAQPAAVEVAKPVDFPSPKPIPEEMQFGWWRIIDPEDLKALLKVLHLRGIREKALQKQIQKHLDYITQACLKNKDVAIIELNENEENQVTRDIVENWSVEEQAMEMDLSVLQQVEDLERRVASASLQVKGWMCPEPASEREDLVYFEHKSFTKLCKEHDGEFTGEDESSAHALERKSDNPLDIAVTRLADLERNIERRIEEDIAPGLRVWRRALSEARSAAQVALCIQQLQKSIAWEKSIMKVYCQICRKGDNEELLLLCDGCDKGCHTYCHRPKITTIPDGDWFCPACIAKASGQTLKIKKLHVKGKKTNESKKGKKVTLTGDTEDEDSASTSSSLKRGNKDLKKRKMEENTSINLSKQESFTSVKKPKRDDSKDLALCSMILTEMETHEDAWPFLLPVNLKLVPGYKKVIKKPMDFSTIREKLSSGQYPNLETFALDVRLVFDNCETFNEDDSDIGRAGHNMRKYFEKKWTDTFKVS
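Multi-concentration screen (max 110 uM) measuring displacement of acetylated histone H3 peptide from BAZ2B by AlphaScreen, using 50 nM protein, 50 nM peptide and 10 ug/mL streptavidin donor plus Ni-chelate acceptor beads.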
GLS inh: inhibitors of human glutaminase (GLS) | O94925 | GLS enzymatic activity, qHTS titration | Potency, µM (highest dose often 45.5 µM), without a hit: top-dose activity change, negative = inhibition, most hits filed as inhibitors | actives 0.21% (n = 410,000) | AID 624170; also: % is scaled to controls: 0 for no effect and ±100 for the full control effect
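Human kidney-isoform GLS in 45 mM KH2PO4 pH 8.2, 0.02% Tween-20, with compound, started with 1mM L-Glutamine (added stock). Glutamate oxidase/HRP/Amplex red coupled fluorescence read at start and after 30 min at RT.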
JMJD2A Tudor inh: blocks the human JMJD2A Tudor domain | O75164 | AlphaScreen JMJD2A-Tudor / H3K4me3 peptide binding | Potency, µM (doses to about 114 µM), inactives show top-dose activity change, negative = inhibition, actives largely listed as inhibitors | actives 4.4% (n = 390,000); also: % is scaled to controls: 0 for no effect and ±100 for the full control effect; nearly all actives have a fitted effect of over 50% in size
* marks the source's active call; other numbers are inactive results; [ ] = another dose, or the depositor's remark. This is a sample that favours compounds with a hit; in the whole collection about 10% have one here. Calls follow the shape of the dose curve; as a rule, active = well fitted curve in the direction sought with a large enough effect; inconclusive = small, poorly fitted or top-dose-only effect, or another doubt; inactive = no such curve, though single readings can be large; an effect the other way counts as inactive or inconclusive. Potency is read from the fitted curve at half-maximal effect.

`COc1cc(CNn2cn[nH]c2=S)cc(Cl)c1OCc1ccccc1` gave G9a block 10µM*, HP1b binding inh 2.8%, BAZ2B block -6.5%, GLS inh inconclusive and JMJD2A Tudor inh -22.1%.
COCC(C)NC(=O)Cn1c(SCc2ccccc2)nc2ccccc21 (stereo unspecified) was read as G9a block 44.7µM*, HP1b binding inh 9.7%[57 µM], BAZ2B block 11.9%, GLS inh 2.5% and JMJD2A Tudor inh -10.0%[57.1 µM].
Screening Cc1ccccc1NC(=S)N/N=C/c1ccc(O)cc1O returned G9a block 3.0%[12.7 µM], HP1b binding inh inconclusive, BAZ2B block 8.91µM*, GLS inh -19.2% and JMJD2A Tudor inh 56.2µM*.
`C=CCn1c(SCC(=O)N2CC(C)OC(C)C2)nnc1-c1ccncc1` (stereo unspecified) gave G9a block 7.94µM*, HP1b binding inh 28.9%, BAZ2B block -5.3%, GLS inh 4.2% and JMJD2A Tudor inh 0.0%.
`COC(=O)c1ccc(CNC(=O)c2c3c(nc4ccccc24)CCN(Cc2ccccc2)C3)cc1` gave G9a block inconclusive, HP1b binding inh 37.0%, BAZ2B block -0.6%, GLS inh -1.2% and JMJD2A Tudor inh -28.8%.
Screening N#Cc1ccc(-c2csc(NC3=NCCCCC3)n2)cc1 returned G9a block -6.5%[59 µM], HP1b binding inh 51.0%, BAZ2B block -2.5%, GLS inh 0.7% and JMJD2A Tudor inh -15.5%.
O=C1NC(=S)NC1=Cc1ccc(O)cc1 was read as HP1b binding inh 33.9%, GLS inh -6.1% and JMJD2A Tudor inh -19.3%.
CCC(=O)c1ccc(OCC(=O)OCC(=O)N2CCN(c3ccc(OC)cc3)CC2)cc1 was read as G9a block 73.4%[2.33 µM], HP1b binding inh 15.1%, BAZ2B block -3.1%, GLS inh 29.8% and JMJD2A Tudor inh -4.8%.
Screening CC(C)c1nnc2c(N(C)S(=O)(=O)c3ccccc3)nc3ccccc3n12 returned G9a block -1.0%, HP1b binding inh 37.0%, BAZ2B block -2.9%, GLS inh -0.8% and JMJD2A Tudor inh -10.3%.
`CCCCCNc1nc(NCCCO)c(C#N)c2c1CN(C)CC2` gave G9a block 20.5%[12.7 µM], HP1b binding inh 14.8%, BAZ2B block -9.3%, GLS inh -1.6% and JMJD2A Tudor inh -33.2%.
`O=C(CSc1n[nH]c(=O)[nH]c1=O)c1cccc([N+](=O)[O-])c1` gave G9a block 31.6µM*, HP1b binding inh 50.4%, BAZ2B block inconclusive, GLS inh 20.5% and JMJD2A Tudor inh -28.1%.
For COc1cccc(-c2nc(CCl)cs2)c1OC the results were G9a block 22.4µM*, HP1b binding inh 60.0%, BAZ2B block inconclusive, GLS inh 5.3% and JMJD2A Tudor inh 50.1µM*.
CCNc1nc(SC(C(C)=O)C(C)=O)nc(N(C)C)n1 was read as G9a block inconclusive, HP1b binding inh 15.5%, BAZ2B block 7.7%, GLS inh -14.2% and JMJD2A Tudor inh -20.7%.
Screening CCCOc1ccc(Cn2c(=O)oc3ccc(C)cc32)cc1OC returned G9a block 19.2%[59 µM], HP1b binding inh 36.6%, BAZ2B block 7.4%, GLS inh -6.0% and JMJD2A Tudor inh 13.4%[57.1 µM].
CCc1cccc(CC)c1NC(=O)CNCc1cccs1 was read as G9a block 35.5µM*, HP1b binding inh 70.8µM*, BAZ2B block 56.2µM*, GLS inh -11.8% and JMJD2A Tudor inh 25.1µM*.
`COc1ccccc1NC(=O)c1ccccc1NS(C)(=O)=O` gave G9a block -1.5%[12.7 µM], HP1b binding inh 51.2%, BAZ2B block -4.6%, GLS inh -5.0% and JMJD2A Tudor inh 25.9%.
For CCOc1cccc(C(=O)Nc2ccc(N(CC)CC)cc2)c1 the results were G9a block 8.91µM*, HP1b binding inh inconclusive, BAZ2B block 39.8µM*, GLS inh 57.5% and JMJD2A Tudor inh 25.1µM*.
Screening O=C(O)CCCCCN1C(=O)C(O)=C(C(=O)/C=C/c2ccccc2)C1c1ccc2c(c1)OCO2 (stereo unspecified) returned G9a block 50.1µM*, HP1b binding inh 19.4%, BAZ2B block inconclusive, GLS inh 3.2% and JMJD2A Tudor inh 22.4µM*.
For O=C(NCc1ccccc1)C(c1ccccc1)N(Cc1ccc2c(c1)OCO2)C(=O)Cc1cccs1 (stereo unspecified) the results were G9a block -4.7%[59 µM], HP1b binding inh 32.1%, BAZ2B block 24.1%, GLS inh 6.5% and JMJD2A Tudor inh -12.7%.
Screening COC(C[C@H]1O[C@@H]1[C@@H](O)COCc1ccccc1)OC returned G9a block 41.2%[59 µM], HP1b binding inh 18.2%, BAZ2B block 1.0%, GLS inh 4.1% and JMJD2A Tudor inh -8.7%.
Screening CCCC(=O)NC(c1ccc2c(c1)OCO2)c1cc(Cl)c2cccnc2c1O (stereo unspecified) returned G9a block 28.7%[59 µM], HP1b binding inh 36.3%, BAZ2B block 5.2%, GLS inh -3.5% and JMJD2A Tudor inh -13.0%.
CCOC(=O)c1cnc(-n2nc(C)cc2C)nc1N1CCOCC1 was read as G9a block 79.4µM*, HP1b binding inh 17.2%, BAZ2B block 14.0%, GLS inh 1.4% and JMJD2A Tudor inh -4.8%.
COCCNC(=O)c1cc2c(c(-c3cccc(-c4cccc(OC)c4)c3)n1)[C@H](CCO)N(S(=O)C(C)(C)C)C2 (stereo partly specified) was read as GLS inh 13.2%.
Screening Clc1ccccc1N1CCN(Cc2ccco2)CC1 returned HP1b binding inh 28.6%, BAZ2B block -3.5%, GLS inh -6.3% and JMJD2A Tudor inh -21.6%.
Cc1ccc(C(=O)/C=C/Nc2ccc([N+](=O)[O-])cc2Br)cc1 was read as G9a block 5.3%[59 µM], HP1b binding inh 21.4%, BAZ2B block -20.9%, GLS inh 7.4% and JMJD2A Tudor inh -1.1%.
Screening CCN(C(=O)COC(=O)/C=C/c1cccc([N+](=O)[O-])c1)c1ccccc1 returned G9a block inconclusive, HP1b binding inh 2.9%, BAZ2B block -31.1%, GLS inh -5.2% and JMJD2A Tudor inh -21.4%.
`CC(C)CNCC(=O)N1c2ccccc2Sc2ccccc21` gave G9a block 35.5µM*, HP1b binding inh inconclusive, BAZ2B block inconclusive, GLS inh -8.0% and JMJD2A Tudor inh 11.2µM*.
CC(=O)N1N=C(c2ccc([N+](=O)[O-])cc2)CC1c1ccccc1Cl (stereo unspecified) was read as G9a block 50.1µM*, HP1b binding inh inconclusive, BAZ2B block inconclusive, GLS inh 2.5% and JMJD2A Tudor inh inconclusive.
`Cc1cc(C(=O)NNc2ccc(C(C)C)cc2)n(C(C)(C)C)n1` gave G9a block 7.94µM*, HP1b binding inh 21.0%, BAZ2B block inconclusive, GLS inh 14.7% and JMJD2A Tudor inh inconclusive.
